According to PubChem BioAssay (EPA / NIEHS):
Values joined by “and” are separate entries in the source; they are usually repeats but may differ in a detail not shown here. Equal entries are not always repeated. Results filed as inconclusive are left out. Active and inactive are the calls of the source. The calls were made as follows, unless noted: active = hit-call score of the fitted dose curve at least 0.9, where 1 is the maximum; inactive = score below 0.9.

Tests used:
[1] = Tanguay_ZF_120hpf_OTIC_legacy: (Legacy) Oregon State University Tanguay Lab 120 Hour Post-fertilization zebrafish Assay for Otic Vesicle Malformation (AID 2283639; active = hit-call score of the fitted dose curve at least 0.9, where 1 is the maximum)
Outline: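 Wild-type zebrafish larvae, whole-embryo exposure from early stage to 120 hpf at 28C. Binary brightfield scoring of otic vesicle morphology, fitted in the positive direction against the DMSO baseline.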

[2] = Tanguay_ZF_120hpf_PE_legacy: (Legacy) Oregon State University Tanguay Lab 120 Hour Post-fertilization zebrafish Assay for Pericardial Edema (AID 2283640; active = hit-call score of the fitted dose curve at least 0.9, where 1 is the maximum)
Outline: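 Static waterborne exposure, 5D wild-type embryos, 28C, to 120 hpf; final DMSO 0.64% (vol/vol). Binary PE call at 120 hpf by brightfield; fitted upward vs DMSO baseline. 5uM trimethyltin chloride as positive control.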

[3] = Tanguay_ZF_120hpf_BRAI_legacy: (Legacy) Oregon State University Tanguay Lab 120 Hour Post-fertilization zebrafish Assay for Brain Malformation (AID 2283641; active = hit-call score of the fitted dose curve at least 0.9, where 1 is the maximum)
Outline: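 Read-out: binary brain morphology call at 120 hpf (brightfield), fitted in gain-of-signal direction vs DMSO. Wild-type Tropical 5D embryos, static exposure, 28C, 0.64% DMSO final; 5uM trimethyltin chloride as positive control.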

[4] = Tanguay_ZF_120hpf_SOMI_legacy: (Legacy) Oregon State University Tanguay Lab 120 Hour Post-fertilization zebrafish Assay for Somite Malformation (AID 2283647; active = hit-call score of the fitted dose curve at least 0.9, where 1 is the maximum)
Outline: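 Binary brightfield scoring of somite defects at 120 hpf in 5D wild-type larvae; one dechorionated embryo per well, static exposure from 6 hpf, 28C, sealed and dark. Final DMSO 0.64%; trimethyltin chloride 5uM positive control.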

[5] = Tanguay_ZF_120hpf_PFIN_legacy: (Legacy) Oregon State University Tanguay Lab 120 Hour Post-fertilization zebrafish Assay for Pectoral Fin Malformation (AID 2283648; active = hit-call score of the fitted dose curve at least 0.9, where 1 is the maximum;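 also: each larva judged yes or no for fin defect by brightfield with dead larvae skipped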)
Outline: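 Pectoral fin malformation was recorded as a binary endpoint at 120 hpf in wild-type Tropical 5D larvae, which had been dechorionated and exposed statically from 6 hpf at 28C in 0.64% DMSO. Dead embryos were excluded.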

[6] = Tanguay_ZF_120hpf_CFIN_legacy: (Legacy) Oregon State University Tanguay Lab 120 Hour Post-fertilization zebrafish Assay for Caudal Fin Malformation (AID 2283649; active = hit-call score of the fitted dose curve at least 0.9, where 1 is the maximum)
Outline: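 Dechorionated 5D wild-type zebrafish, static exposure 6–120 hpf, 28C, sealed and dark, 0.64% v/v DMSO final. Binary fin-malformation call at 120 hpf, brightfield; gain of signal vs DMSO baseline.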

[7] = Tanguay_ZF_120hpf_SWIM_legacy: (Legacy) Oregon State University Tanguay Lab 120 Hour Post-fertilization zebrafish Assay for Swim Bladder Malformation (AID 2283654; active = hit-call score of the fitted dose curve at least 0.9, where 1 is the maximum;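 also: swim bladder malformation in each larva scored yes or no under brightfield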)
Outline: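 Scoring is binary for swim bladder defects at 120 hpf, by brightfield inspection of zebrafish larvae. Embryos were exposed singly from 6 hpf after pronase dechorionation, at 28C with 0.64% DMSO; mortality excluded scoring.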

[8] = Tanguay_ZF_120hpf_TRUN_legacy: (Legacy) Oregon State University Tanguay Lab 120 Hour Post-fertilization zebrafish Assay for Truncated Body (AID 2283655; active = hit-call score of the fitted dose curve at least 0.9, where 1 is the maximum)
Outline: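 Whole-embryo zebrafish screen: dechorionated 5D embryos, static exposure 6–120 hpf, 28C, sealed foil-covered plates, 0.64% DMSO. Binary truncation call; gain of signal versus DMSO baseline.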

[9] = Tanguay_ZF_120hpf_NC_legacy: (Legacy) Oregon State University Tanguay Lab 120 Hour Post-fertilization zebrafish Assay for Notochord and Tail Malformation (AID 2283656; active = hit-call score of the fitted dose curve at least 0.9, where 1 is the maximum)
Outline: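 Binary notochord-distortion calls, made by brightfield inspection, form the read-out; activity is fitted in the positive direction against DMSO. Exposure ran statically from 6 to 120 hpf at 28C with 0.64% DMSO.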

[10] = Tanguay_ZF_120hpf_TR_legacy: (Legacy) Oregon State University Tanguay Lab 120 Hour Post-fertilization zebrafish Assay for Touch Response (AID 2283667; active = hit-call score of the fitted dose curve at least 0.9, where 1 is the maximum)
Outline: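 Binary touch-response endpoint in larvae at 120 hpf after static waterborne exposure from embryo stage (28°C, 0.64% DMSO vehicle, 5 uM trimethyltin chloride as positive control); embryos dead at 24 or 120 hpf excluded; fitted as gain versus DMSO.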

[11] = Tanguay_ZF_120hpf_ActivityScore_legacy: (Legacy) Oregon State University Tanguay Lab 120 Hour Post-fertilization zebrafish Assay Score for Activity (AID 2283742; active = hit-call score of the fitted dose curve at least 0.9, where 1 is the maximum)
Outline: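 Binary scoring of mortality and morphology by brightfield at 24 and 120 hpf, summarised into one activity score from 18 components relative to DMSO. Wild-type Tropical 5D zebrafish, chorion removed at 4 hpf, static exposure 6–120 hpf, 28 °C.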

[12] = molecular target: human Retinoic Acid Receptor gamma (RARg), RARG (gene 5916) (UniProt P13631); experiment: ATG_RARg_TRANS: Attagene TRANS-FACTORIAL HepG2 Assay for human Retinoic Acid Receptor gamma (RARg) (AID 2283009; active = hit-call score of the fitted dose curve at least 0.9, where 1 is the maximum)
human Retinoic Acid Receptor gamma (RARg), RARG (gene 5916), sequence (P13631 whole entry, looked up, the tested form may be a part): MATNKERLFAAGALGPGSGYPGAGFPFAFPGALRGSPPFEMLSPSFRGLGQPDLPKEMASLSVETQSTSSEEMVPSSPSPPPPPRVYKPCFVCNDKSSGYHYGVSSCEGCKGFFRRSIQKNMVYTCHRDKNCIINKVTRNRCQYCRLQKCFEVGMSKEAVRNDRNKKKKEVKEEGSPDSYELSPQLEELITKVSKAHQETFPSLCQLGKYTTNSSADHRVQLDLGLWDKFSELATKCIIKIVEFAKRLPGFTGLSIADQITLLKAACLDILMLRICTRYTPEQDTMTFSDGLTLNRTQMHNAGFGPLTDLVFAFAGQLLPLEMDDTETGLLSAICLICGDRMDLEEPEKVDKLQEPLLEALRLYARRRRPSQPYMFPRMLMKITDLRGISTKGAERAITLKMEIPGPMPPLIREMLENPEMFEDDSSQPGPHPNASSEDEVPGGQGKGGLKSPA
Outline: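 Gain-of-signal relative to DMSO is reported from fluorescent capillary electrophoresis of RT-PCR reporter products. These came from HepG2 cells expressing transfected RARg-GAL4 chimeras with UAS reporters, harvested 24 h after dosing.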

[13] = read-out: Monokine induced gamma interferon (MIG), CXCL9 (gene 4283); experiment: BSK_KF3CT_MIG: BioMAP Diversity Plus: KF3CT Assay for Monokine induced gamma interferon (MIG) Biomarker Activity (AID 2284248); settings: primary human keratinocytes with fibroblasts
Outline: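 ELISA read-out of MIG after 24 h chemical exposure of human skin primary co-culture (keratinocytes, foreskin fibroblasts). Gain of signal relative to DMSO negative control was analysed.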

[14] = read-out: Interferon-inducible T-cell alpha chemoattractant (ITAC), CXCL11 (gene 6373); experiment: BSK_hDFCGF_ITAC: BioMAP Diversity Plus: hDFCGF Assay for Interferon-inducible T-cell alpha chemoattractant (ITAC) Biomarker Activity (AID 2284251); settings: primary human foreskin fibroblasts
Outline: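 I-TAC levels were read by ELISA on human dermal foreskin fibroblast primary cultures 24 h after dosing, analysed against DMSO in the positive direction. Cytotoxicity was assessed alongside by sulforhodamine B total-protein staining.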

[15] = read-out: Plasminogen activator inhibitor-1 (PAI1), SERPINE1 (gene 5054); experiment: BSK_KF3CT_PAI1: BioMAP Diversity Plus: KF3CT Assay for Plasminogen activator inhibitor-1 (PAI1) Biomarker Activity (AID 2284252); settings: primary human keratinocytes with fibroblasts
Outline: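 In this co-culture of primary human keratinocytes and foreskin fibroblasts, PAI-1 was measured by ELISA at 24 h and fitted upward from DMSO.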

[16] = read-out: Intercellular Adhesion Molecule 1 (ICAM1), ICAM1 (gene 3383); experiment: BSK_BE3C_ICAM1: BioMAP Diversity Plus: BE3C Assay for Intercellular Adhesion Molecule 1 (ICAM1) Biomarker Activity (AID 2284278); settings: primary human bronchial epithelial cells
Outline: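 hu bronchial epithelial primary cells, 24 h cpd exposure, ICAM-1 ELISA; gain-of-signal fit vs DMSO baseline.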

[17] = read-out: Interferon-inducible T-cell alpha chemoattractant (ITAC), CXCL11 (gene 6373); experiment: BSK_BE3C_ITAC: BioMAP Diversity Plus: BE3C Assay for Interferon-inducible T-cell alpha chemoattractant (ITAC) Biomarker Activity (AID 2284279); settings: primary human bronchial epithelial cells
Outline: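 ELISA read-out of I-TAC after 24 h chemical dosing of human lung primary bronchial epithelial cells; gain-of-signal fit vs DMSO baseline. Parallel SRB total-protein staining (0.1% SRB, 10% TCA fixation, 560 nm) assessed cytotoxicity.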

[18] = read-out: Interleukin-8 (IL8), CXCL8 (gene 3576); experiment: BSK_BE3C_IL8: BioMAP Diversity Plus: BE3C Assay for Interleukin-8 (IL8) Biomarker Activity (AID 2284280); settings: primary human bronchial epithelial cells
Outline: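 Primary human bronchial epithelial cells (BE3C system) were exposed to test chemical for 24 h, and IL-8 levels were then measured by ELISA. Activity was fitted in the positive (gain-of-signal) direction against a DMSO negative-control baseline.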

[19] = read-out: Epidermal growth factor receptor (EGFR), EGFR (gene 1956); experiment: BSK_BE3C_EGFR: BioMAP Diversity Plus: BE3C Assay for Epidermal growth factor receptor (EGFR) Biomarker Activity (AID 2284281); settings: primary human bronchial epithelial cells
Outline: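 Human primary bronchial epithelial cells were exposed to compound for 24 h, and cell-surface EGFR was then quantified by ELISA. Activity was fitted in the positive direction against the DMSO vehicle baseline.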

[20] = read-out: Matrix Metallopeptidase 9 (MMP9), MMP9 (gene 4318); experiment: BSK_BE3C_MMP9: BioMAP Diversity Plus: BE3C Assay for Matrix Metallopeptidase 9 (MMP9) Biomarker Activity (AID 2284283); settings: primary human bronchial epithelial cells
Outline: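 ELISA read-out of MMP-9 after 24 h compound exposure of human lung bronchial epithelial primary cells (BE3C). Fit in gain direction vs DMSO negative control; total protein by SRB in parallel cultures flagged overt cytotoxicity.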

Measured: AC50

N#CCCCCC#N
inactive: [1] | [2] | [3] | [4] | [5] | [6] | [7] | [8] | [9] | [10] | [11]

CCOP(=O)(OCC)OCC
inactive: [12]

Oc1ccc(C2(c3ccc(O)cc3)c3ccccc3-c3ccccc32)cc1
active: [13] 7.47 µM and 7.4 µM | [14] 1.8 µM and 1.21 µM | [15] 5.43 µM | [16] 7.57 µM and 7.24 µM | [17] 5.43 µM and 5.42 µM | [18] 6.88 µM and 5.35 µM | [20] 383 nM and 5.33 µM
inactive: [19]

Oc1cc(Cl)ccc1Cl
inactive: [12]

COc1ccc(CO)cc1
inactive: [13] | [14] | [15] | [16] | [17] | [18] | [19] | [20]

O=[N+]([O-])c1ccc(Cl)cc1
inactive: [1] | [2] | [3] | [4] | [5] | [6] | [7] | [8] | [9] | [10] | [11]
